Results taken from PubChem BioAssay.
Calls of active or inactive are those of the source. Unless noted, how the calls were made is not given here.

Key:
[1] = compound effects on lung adenocarcinoma cell viability – A549, calcein-AM fluorescence, 48 h, basal, profiling panel (AID 1162); details: higher = more signal; further: test concentration not given here
[2] = compound effects on differentiated 3T3-L1 adipocyte viability – cell-based, 3T3-L1 adipocytes, calcein-AM fluorescence, 48 h, basal, profiling panel (AID 1163); details: 3T3-L1 adipocytes viability, higher = more signal; further: test concentration not given here
[3] = compound effects on hepatocellular carcinoma cell viability – HepG2, calcein-AM fluorescence, 48 h, basal, profiling panel (AID 1164); details: higher = more signal; further: test concentration not given here
[4] = compound effects on multiple myeloma cell viability – MM1S, calcein-AM fluorescence, 48 h, basal, profiling panel (AID 1165); details: higher = more signal;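 further: viability of MM1S multiple myeloma cells under basal unstimulated conditions; test concentration not given here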
[5] = calcein-AM signal in unstimulated myeloma cells – cell-based, calcein-AM fluorescence, 48 h, PK04 Diversity Set, profiling panel (AID 1166); details: RPMI8226 myeloma viability, higher = more signal;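 further: cells grown under basal conditions without added stimulus; test concentration not given here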
[6] = JC-1 mitochondrial signal, unstimulated HepG2 cells – cell-based, JC-1 fluorescence, 24 h, 100 nL compound, profiling panel (AID 1167); details: HepG2 mitochondrial potential, higher = more signal; further: test concentration not given here
[7] = JC-1 mitochondrial signal, unstimulated adipocytes – cell-based, JC-1 fluorescence, 3T3-L1 adipocytes, 24 h, 100 nL compound, profiling panel (AID 1168); details: JC-1 mitochondrial fluorescence, higher = more signal, called active from +8 up or from −8 down; further: test concentration not given here
[8] = JC-1 mitochondrial signal, unstimulated myeloma cells – cell-based, JC-1 fluorescence, RPMI8226, 24 h, 100 nL compound, profiling panel (AID 1169); details: JC-1 mitochondrial potential fluorescence, higher = more signal; further: test concentration not given here
[9] = JC-1 mitochondrial signal, unstimulated MM1S myeloma – cell-based, JC-1 fluorescence, 24 h, 100 nL compound, profiling panel (AID 1170); details: MM1S mitochondrial potential, higher = more signal; further: test concentration not given here
[10] = resazurin metabolic signal in A549 cells – cell-based, resazurin fluorescence, 24 h, PK04 Diversity Set, profiling panel (AID 1171); details: A549 viability, higher = more signal, called active from +8 up or from −8 down; further: test concentration not given here
[11] = resazurin metabolic signal in HepG2 cells – cell-based, resazurin fluorescence, 24 h, PK04 Diversity Set, profiling panel (AID 1172); details: HepG2 viability, higher = more signal; further: test concentration not given here
[12] = budding yeast growth changes without added modifier – OD600, strain BY4716, 24 h, basal condition, primary screen (AID 1173); details: S. cerevisiae BY4716 growth, OD600, 24 h; higher = more signal, called active from +8 up or from −8 down
[13] = viability profiling in MM1S myeloma cells – cell-based, resazurin fluorescence, basal, 24 h, PK04 Diversity Set, profiling panel (AID 1174); details: higher = more signal, called active from +8 up or from −8 down; further: test concentration not given here
[14] = molecular target: Dihydroorotate dehydrogenase (quinone), mitochondrial (Plasmodium falciparum (isolate 3D7)) (UniProt Q08210); assay: inhibition of P. falciparum DHODH – biochemical, C-terminal His tag, absorbance 600 nm, primary screen (AID 1175); details: PfDHODH enzyme, DCIP absorbance 600 nm; higher = more signal, called active from +8 up or from −8 down;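 further: recombinant parasite enzyme with a five histidine tag at its C terminus; test concentration not given here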
Dihydroorotate dehydrogenase (quinone), mitochondrial (Plasmodium falciparum (isolate 3D7)), sequence (Q08210 whole entry, looked up): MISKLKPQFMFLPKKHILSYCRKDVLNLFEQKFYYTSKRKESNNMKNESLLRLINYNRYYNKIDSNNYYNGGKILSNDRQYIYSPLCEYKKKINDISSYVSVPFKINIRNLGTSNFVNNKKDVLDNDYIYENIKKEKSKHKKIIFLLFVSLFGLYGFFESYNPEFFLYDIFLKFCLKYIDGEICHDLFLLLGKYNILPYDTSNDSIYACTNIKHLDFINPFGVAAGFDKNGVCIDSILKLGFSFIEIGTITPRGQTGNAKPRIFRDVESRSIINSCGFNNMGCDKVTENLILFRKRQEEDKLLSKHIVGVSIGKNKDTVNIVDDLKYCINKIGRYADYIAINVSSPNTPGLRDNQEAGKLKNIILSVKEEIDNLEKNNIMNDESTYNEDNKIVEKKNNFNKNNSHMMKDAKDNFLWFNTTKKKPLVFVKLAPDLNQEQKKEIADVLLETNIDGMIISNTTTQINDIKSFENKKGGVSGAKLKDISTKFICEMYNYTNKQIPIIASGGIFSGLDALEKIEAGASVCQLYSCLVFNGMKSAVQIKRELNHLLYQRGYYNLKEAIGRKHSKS

[15] = inhibition of PAO1 biofilm formation – strain PAO1, LB-PBS medium, absorbance 600 nm, primary screen (AID 1176); further: test concentration not given here; details: P. aeruginosa PAO1 growth/biofilm, A600, 12 h; higher = more signal
[16] = growth modulation of vineyard yeast isolate – strain RM11-1a, OD600, basal, 24 h, primary screen (AID 1177);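 further: cultures grown under basal conditions with no added stressor; test concentration not given here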; details: S. cerevisiae RM11-1a growth, OD600, 24 h; higher = more signal, called active from +8 up or from −8 down
[17] = growth of efflux-deficient E. coli DRC39 – strain DRC39, OD650, 24 h, E. coli filamentation inducers, primary screen (AID 1178);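 further: growth measured as culture turbidity by optical density at 650 nm; test concentration not given here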; details: E. coli DRC39 acrAB, higher = more signal, called active from +8 up or from −8 down
[18] = growth of efflux-deficient E. coli DRC39 – strain DRC39, OD650, 48 h, E. coli filamentation inducers, primary screen (AID 1179);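 further: screen aims at cell division blockers that make cells filament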; details: E. coli DRC39 delta-acrAB growth, higher = more signal, called active from +8 up or from −8 down
[19] = viability profiling in RPMI8226 myeloma cells – cell-based, resazurin fluorescence, basal, 24 h, PK04 Diversity Set, profiling panel (AID 1180); details: higher = more signal;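 further: RPMI8826 multiple myeloma cell line at 5000 cells per well; test concentration not given here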
[20] = molecular target: E3 ubiquitin-protein ligase XIAP (Homo sapiens) (UniProt P98170); assay: small molecules binding XIAP protein – biophysical, small-molecule microarray, fluorescence 635 nm, primary screen (AID 1181); details: higher = more signal;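 further: score merges 667 nm emission and signal to noise over triplicate slides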
E3 ubiquitin-protein ligase XIAP (Homo sapiens), sequence (P98170 whole entry, looked up): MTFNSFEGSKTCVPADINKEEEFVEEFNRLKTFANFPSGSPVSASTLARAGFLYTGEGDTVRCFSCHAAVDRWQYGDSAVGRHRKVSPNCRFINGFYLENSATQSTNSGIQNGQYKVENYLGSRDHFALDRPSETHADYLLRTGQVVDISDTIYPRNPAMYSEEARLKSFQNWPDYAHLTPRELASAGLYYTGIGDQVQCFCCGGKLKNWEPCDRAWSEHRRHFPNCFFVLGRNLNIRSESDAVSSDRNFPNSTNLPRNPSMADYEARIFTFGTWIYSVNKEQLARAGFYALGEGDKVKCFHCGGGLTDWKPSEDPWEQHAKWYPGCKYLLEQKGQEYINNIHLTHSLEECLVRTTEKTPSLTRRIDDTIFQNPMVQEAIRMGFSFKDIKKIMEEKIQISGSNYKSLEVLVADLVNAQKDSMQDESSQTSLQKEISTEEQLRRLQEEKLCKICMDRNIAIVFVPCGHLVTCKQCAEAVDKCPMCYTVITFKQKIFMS

Row | Structure (SMILES) | z-score [1] | z-score [2] | z-score [3] | z-score [4] | z-score [5] | z-score [6] | z-score [7] | z-score [8] | z-score [9] | z-score [10] | z-score [11] | z-score [12] | z-score [13] | composite z-score [14] | z-score [15] | z-score [16] | z-score [17] | z-score [18] | z-score [19] | composite z-score [20]
1 | COCCOC(=O)N1C(=O)[C@@]2(c3cc(C#CCC(C(=O)OC)C(=O)OC)ccc31)[C@H](C(=O)N1CCc3cc(OC)c(OC)cc3C1)[C@H]1C(=O)O[C@H](c3ccccc3)[C@H](c3ccccc3)N1[C@@H]2c1ccc(O)cc1 | 0.373 | 0.643 | 0.391 | -0.422 | -1.54 | 0.448 | -0.216 (inactive) | 0.109 | 0.516 | 0.0392 (inactive) | 0.227 | 0.541 (inactive) | -0.0494 (inactive) | -0.0728 (inactive) | -0.0757 (inactive) | 1.34 (inactive) | 0.992 (inactive) | 0.199 (inactive) | -0.888 | -0.0034
2 | O=C(NCCO)C1=C[C@H](Oc2ccccc2I)[C@@H](O)[C@H](NCc2ccc(F)cc2)C1 | 0.576 | 2.37 | -0.793 | -0.217 | -1.26 | -0.574 | 0.471 (inactive) | 0.391 | 0.185 | -1.45 (inactive) | -1.47 | -2.04 (inactive) | -0.206 (inactive) | -0.287 (inactive) | 0.367 (inactive) | 0.423 (inactive) | -0.802 (inactive) | -1.44 (inactive) | -0.264 | 0.181
3 | CCOC(=O)C1=CC[C@@H](c2ccc(F)cc2)N(S(=O)(=O)c2ccc(C)cc2)[C@H]1c1ccc([N+](=O)[O-])cc1 | -0.606 | -0.415 | -0.661 | -0.724 | 0.192 | 1.65 | -0.754 (inactive) | 0.235 | -0.862 | 1.8 (inactive) | 1.09 | 1.18 (inactive) | 0.0003 (inactive) | -0.554 (inactive) | 0.0362 (inactive) | 0.248 (inactive) | 0.253 (inactive) | 0.321 (inactive) | -0.678 | 0.0077
4 | C=CCC(OC(C)=O)[C@@H]1[C@@H](N(Cc2ccc(-c3ccccc3)cc2)C(=O)c2ccc(C)cc2)c2cc(OCCCO)ccc2N1C(=O)c1ccc2ccccc2c1 (stereo not given in full) | 2.26 | 0.558 | 1.71 | 0.697 | -0.481 | 3.18 | -0.379 (inactive) | 0.0174 | 0.593 | 0.864 (inactive) | -0.643 | -0.766 (inactive) | 1.12 (inactive) | -1.55 (inactive) | -0.0877 (inactive) | -1.99 (inactive) | 0.406 (inactive) | 0.67 (inactive) | 1.36 | -0.0357
5 | COCC(=C=CC[C@@H](O)c1cccc(OCCO)c1)C[C@@H](O)COCc1ccccc1 | 1.06 | 1.08 | 1.41 | 1.16 | 0.34 | 0.638 | 0.362 (inactive) | 0.539 | 0.532 | 0.244 (inactive) | 0.744 | -0.353 (inactive) | 0.629 (inactive) | -2.13 (inactive) | 0.13 (inactive) | -2.24 (inactive) | 0.481 (inactive) | 0.392 (inactive) | 0.629 | 1.16
6 | COC(=O)c1ccc([C@H](NC(=O)c2ccccc2)[C@]2(C)C[C@H]2C2CCCCC2)cc1 | -0.844 | -1.92 | -0.949 | -0.831 | -0.733 | -1.15 | -1.16 (inactive) | 0.624 | -1.33 | 0.768 (inactive) | 0.38 | 1.28 (inactive) | 0.713 (inactive) | -0.256 (inactive) | 0.371 (inactive) | 0.832 (inactive) | -1 (inactive) | -0.768 (inactive) | 0.293 | -0.127
7 | CC(C)CNC(=O)[C@@H]1c2ccccc2C(=O)N(C2Cc3ccccc3C2)[C@H]1c1ccc(CO)cc1 | 2.03 | 0.319 | 1.74 | 0.0933 | 0.362 | 3.2 | 0.228 (inactive) | -0.836 | 0.00489 | 0.797 (inactive) | 0.98 | -0.283 (inactive) | 0.76 (inactive) | -0.417 (inactive) | 0.444 (inactive) | -1.09 (inactive) | 0.725 (inactive) | 1.03 (inactive) | 1.4 | -0.109
8 | N#Cc1ccc(C(O)C2C=CC3C(=O)N(c4ccccc4)C(=O)C3N2Nc2ccc([N+](=O)[O-])cc2)cc1 (stereo not given) | -0.211 | -1.46 | 0.436 | -0.0671 | -0.333 | -2.66 | -1.78 (inactive) | 0.5 | -1.43 | -0.233 (inactive) | -0.298 | -0.0292 (inactive) | -0.291 (inactive) | 0.154 (inactive) | 1.01 (inactive) | -0.114 (inactive) | -1.15 (inactive) | -0.224 (inactive) | -0.783 | -0.162
